In PubChem BioAssay (NCI):
The panel holds about 83,000 compounds, 20% with a hit somewhere; the sample as a whole holds those more often.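 Growth was measured after 48 h exposure to one concentration of compound in 96-well plates. Values under 10 count as active.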 The source made the active and inactive calls.

Experiments:
Test in all cases: NCI-60 one-dose screen, 48 h (100 = growth as untreated, 0 = no growth, -100 = all killed)
Conditions in all cases: 10 µM unless noted
[1] = test system: SR leukemia
[2] = test system: RPMI-8226 leukemia
[3] = test system: OVCAR-8 ovarian
[4] = test system: OVCAR-5 ovarian
[5] = test system: OVCAR-4 ovarian
[6] = test system: SK-OV-3 ovarian
[7] = test system: IGROV1 ovarian
[8] = test system: OVCAR-3 ovarian
[9] = test system: HS 578T breast
[10] = test system: NCI/ADR-RES ovarian

Measured: growth

CCOC(=O)n1cc(-c2nonc2-c2cn(C)c3ccccc23)c2ccccc21
inactive: [1] 19.7% | [2] 38.9% | [3] 51.6% | [4] 55.6% | [5] 59.9% | [6] 45% | [7] 46.8% | [8] 25.1% | [9] 29.3% | [10] 15.2%

COc1cc(-c2nc3occn3c2-c2ccnc(NCCCNS(=O)(=O)c3ccccc3)n2)ccc1F
active: [2] 5.21%
inactive: [1] 56.4% | [3] 21.9% | [4] 111% | [5] 33% | [6] 59.2% | [7] 49.8% | [8] 66.2% | [9] 75.6% | [10] 20.5%

Cn1cc(-c2nc(-c3c[nH]c4ccncc34)cs2)c2cc(Br)ccc21
inactive: [6] 40.8%
active: [1] -23.6% | [2] -38% | [3] -53.2% | [4] -94.1% | [5] -71% | [7] -82.8% | [8] -92.5% | [9] -44% | [10] -57.6%

CN1CCN(CCCOC(=O)c2c3c(n4ccccc24)C(=O)c2ncccc2C3=O)CC1
active: [1] -11.2% | [2] -0.22% | [3] 4.94% | [4] -4.35% | [5] -11.6% | [6] -46.4% | [7] 4.12% | [8] 0.457% | [9] -1.51% | [10] 2.37%

COc1cccc2c(N=NC(=O)c3ccc(S(N)(=O)=O)cc3)c(O)[nH]c12
inactive: [1] 81.2% | [2] 103% | [3] 102% | [4] 106% | [5] 96.8% | [6] 107% | [7] 101% | [8] 114% | [9] 101% | [10] 105%

O=C(CCCCCCN1CC(=O)N2[C@@H](c3ccc(Cl)cc3)c3[nH]c4ccccc4c3C[C@H]2C1=O)NO
inactive: [1] 20.2% | [2] 22.4% | [3] 57.7% | [4] 69.9% | [5] 59.3% | [6] 82.9% | [7] 53.8% | [8] 66.7% | [9] 67.9% | [10] 93%

CCN(CCO)CC(C)Nc1ccc([N+](=O)[O-])c2sc3ccccc3c(=O)c12 (stereo not given)
inactive: [1] 13% | [2] 40.9% | [3] 26.2% | [4] 57.7% | [5] 43.7% | [6] 45.6% | [8] 49.1% | [9] 26.8% | [10] 37.2%
active: [7] -11.3%

O=C1C(Cl)=C(NCCN2CCOCC2)C(=O)c2ncccc21
active: [1] -17.9% | [4] -22.8% | [7] -58.8% | [8] -63.5% | [9] 1.02%
inactive: [2] 20.4% | [3] 31.1% | [5] 95.8% | [6] 41.5% | [10] 67.8%

O=C(/C=C/c1cccc(Cl)c1)c1cccc(OCCCCOc2cccc(C(=O)/C=C/c3cccc(Cl)c3)c2)c1
active: [2] -26.8%
inactive: [1] 39.5% | [3] 97.3% | [4] 109% | [5] 93.3% | [6] 113% | [7] 88.9% | [8] 91.9% | [9] 95.8% | [10] 99.7%

CCOC(=O)c1c(-c2ccccc2)n2c(=O)cc(C)c3c(O)c(O)cc1c32
inactive: [1] 22.4% | [2] 36.5% | [3] 29.1% | [4] 70.1% | [5] 15.4% | [6] 76.3% | [7] 61.2% | [9] 87.7% | [10] 15.3%
active: [8] 0.992%

CN1CCN(c2ccc3c(c2)nc(NNC(=O)c2cnccn2)c2cccn23)CC1
inactive: [1] 15% | [2] 45.3% | [3] 20.9% | [4] 49.3% | [5] 25% | [6] 32.5% | [7] 15.6% | [8] 13.9% | [9] 75.4% | [10] 16.9%

N#Cc1nc(-c2ccc(F)cc2)oc1S(=O)(=O)N1CCN(c2ccc(F)cc2)CC1
inactive: [2] 46.5% | [3] 71.4% | [4] 111% | [5] 105% | [6] 118% | [7] 76% | [8] 91% | [9] 107% | [10] 94.7%
active: [1] 6.45%

N#CCC1=NC(c2cccs2)=Nc2ccccc2S1
inactive: [1] 91.5% | [2] 65.7% | [3] 95.9% | [4] 86.6% | [5] 93.8% | [6] 76.4% | [7] 86.4% | [8] 95.3% | [9] 96.2% | [10] 98%

O=C1NC(=C(Cl)Cl)/C(=N/S(=O)(=O)N2CCCCC2)N1
active: [1] -46% | [2] -22.7% | [3] 9.05% | [7] 1.81% | [8] -57%
inactive: [4] 90.9% | [5] 79.9% | [6] 94% | [9] 29.1% | [10] 98.5%

O=C(CBr)CN1C(=O)c2ccccc2C1=O
inactive: [1] 98.9% | [2] 112% | [3] 103% | [4] 97.4% | [5] 103% | [6] 99.7% | [7] 103% | [8] 102% | [9] 105% | [10] 105%

O=C(N/N=C/c1ccc([N+](=O)[O-])cc1)c1ccc2nc(-c3ccc(Cl)cc3)[nH]c2c1
inactive: [2] 10.8% | [3] 21.6% | [4] 53.2% | [5] 23% | [6] 60.5% | [7] 19.1% | [8] 11.3% | [9] 36.8% | [10] 77.3%
active: [1] -8.49%

COc1cc(C(=O)c2c(N)ncn2-c2ccccc2)cc(OC)c1OC
inactive: [1] 122% | [2] 136% | [3] 101% | [4] 102% | [5] 101% | [6] 95.4% | [7] 88.1% | [8] 99.2% | [9] 98.5% | [10] 82.5%

CN1C(=O)/C(=C/c2ccc(C(=O)Nc3ncc(Cc4ccc(F)cc4)s3)cc2)SC1=S
inactive: [1] 44.5% | [2] 54.6% | [3] 57.9% | [4] 61.2% | [5] 60.1% | [6] 40.3% | [7] 54.3% | [8] 27.7% | [9] 37.9% | [10] 28.7%

CC12CCC(/C(=C/NNc3ccc([N+](=O)[O-])cc3[N+](=O)[O-])C1=O)C2(C)C (stereo not given)
inactive: [1] 56.5% | [2] 73.8% | [3] 72.7% | [4] 74.5% | [5] 74.2% | [6] 89.6% | [7] 68.6% | [8] 87.4% | [9] 110% | [10] 76.5%

C=CC1(C)C(O[Si](C)(C)C(C)(C)C)CC2C3OC(=O)NC31c1cccc3c1[C@H](C(=O)N3C)C2(C)C (stereo not given in full)
inactive: [1] 24.4% | [3] 55.1% | [4] 75.8% | [5] 55.1% | [6] 86.6% | [7] 80.9% | [8] 52.7% | [9] 79.2% | [10] 60.5%
active: [2] 7.41%

O=C(CSc1nc2ccc([N+](=O)[O-])cc2[nH]1)Nc1ccc(Br)cc1
inactive: [1] 22.9% | [3] 52.5% | [4] 85.7% | [5] 34.4% | [6] 44.7% | [7] 63.8% | [8] 39.3% | [9] 78.7% | [10] 59.3%
active: [2] 6.95%

CC(/C=C1\SC(=S)N(CC(=O)NC(Cc2c[nH]c3ccccc23)C(=O)O)C1=O)=C\c1ccccc1 (stereo not given)
inactive: [1] 108% | [2] 105% | [3] 100% | [4] 102% | [5] 101% | [6] 105% | [7] 101% | [8] 108% | [9] 103% | [10] 103%

CC(C)c1ccc(C(=O)Nc2sc3cc(O)ccc3c2C#N)cc1
inactive: [2] 21.2% | [3] 51.2% | [4] 87.8% | [5] 58% | [6] 50.2% | [7] 31.1% | [8] 16.4% | [9] 26.6% | [10] 11.2%
active: [1] 0.658%

CCOC(=O)c1c(NC(=O)CSc2n[nH]c3nc4ccccc4n23)sc(CC)c1C
inactive: [2] 107% | [3] 99.2% | [4] 82% | [5] 98.1% | [6] 97.4% | [7] 20.4% | [8] 106% | [9] 102% | [10] 95.2%
active: [1] -28.6%

N#Cc1c(N2CCOCC2)nc(=S)[nH]c1-c1ccccc1
inactive: [1] 53.1% | [2] 73.6% | [3] 81.8% | [4] 71.7% | [5] 77.3% | [6] 64.4% | [7] 29.1% | [8] 66.8% | [9] 26.8% | [10] 80.9%

CCOC(=O)c1c(-c2ccc(Cl)cc2)c(C#N)c2c(C#N)c(N)nn2c1N
inactive: [1] 11.9% | [2] 49.3% | [3] 75.9% | [4] 83.4% | [5] 77.3% | [6] 84.1% | [7] 62.2% | [8] 65.4% | [9] 75.3% | [10] 63.1%

COc1cc2c3c(c1O)-c1ccccc1[C@@H]1OC(=O)N(CC2)[C@H]31
inactive: [1] 98.2% | [2] 99.2% | [3] 97.8% | [4] 116% | [5] 105% | [6] 106% | [7] 114% | [8] 115% | [9] 102% | [10] 104%
